This is a sample that favours compounds with a hit; in the whole collection about 4.8% have one here.
MPTP block = permeability transition pore inhibition; isolated mouse mitochondria, Ca2+ swelling absorbance, 30 min; inhibition, % at 10 µM; 360,000 tested, 1.4% active; AID 602449;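 active means inhibition of 50% or more, scaled per plate between neutral and stimulator controls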;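 further: 0% = DMSO wells given calcium and 100% = 1 mM EGTA wells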
Mdm2-MdmX inh = inhibitors of human Mdm2/MdmX interaction; SaOS-2 split-luciferase Mdm2/MdmX complementation, luminescence; inhibition, % at 8 µM; 330,000 tested, 3% active;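 active means inhibition of at least 50% at 8 µM in the primary screen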
CSC inhib = cancer stem cell inhibition | cancer stem cell-like cells viability, luminescence | 300,000 tested, 1.1% active | inhibition, % at 7.5 µM | AID 2717; in the data active means inhibition above about 75%; inconclusive means no clear call, values can overlap the other calls; tested in HMLE shEcad cells
Beta cell apopt = beta cell apoptosis inhibition; INS-1E cytokine-induced death, ATP luminescence, 48 h; percent of positive-control rescue, neutral wells zero; protection from apoptosis, % (concentration not given with the values); 300,000 tested, 0.8% active; AID 435005;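 active means Every replicate reaches about 75%, or at least half do and their mean reaches it too, limit read from the data; inconclusive means At least half of replicates reach the limit but their mean does not; inactive means Under half of replicates reach the limit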;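 further: 0% = cytokine-treated negative control wells and 100% = positive control rescue; higher means more ATP so stronger rescue from cytokine killing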
Calb FLC = affects C. albicans growth with fluconazole; growth inhibition, % (no concentration beside the values); AID 1979; C. albicans CaCi-2 (fluconazole-resistant clinical isolate) + fluconazole, Alamar Blue growth, 48 h; 300,000 tested, 0.57% active;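 active means growth inhibition above about 58% in most replicates, limit read from the data, passing the limit was not always enough; inconclusive means exactly half the replicates above a set limit; inactive means most replicates below a set limit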;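 further: all wells also contain fluconazole at 8 µg/ml as a sub-toxic cotreatment; 0% = median of DMSO wells and 100% = median of geldanamycin control wells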
Numbers without * were called inactive; ? = inconclusive; / = no result shown.

SMILES	MPTP block	Mdm2-MdmX inh	CSC inhib	Beta cell apopt	Calb FLC
Cc1ccc(-c2c[n+](CC(=O)N3c4ccccc4Sc4ccccc43)c3n2CCC3)cc1	8	20	-6	/	109*
CN(C)c1ncnc2c1ncn2[C@H]1CN(Cc2ccc(-c3ccccc3)cc2)C[C@@H](CO)O1	0	/	/	/	/
CCC(C)n1cnc2c(c1=O)c1nc3ccccc3nc1n2Cc1ccc(OC)cc1 (stereo unspecified)	14	8	4	-2	98*
S=C1NC[C@H](Cc2ccccc2)N1CCCCC1CCCCC1	-1	-25	136*	-11	-22
CCOc1cc(N2CCOCC2)c(OCC)cc1NC(=O)CN1CCC(Cc2ccccc2)CC1	3	13	84*	-4	10
COc1cccc(C2C(C#N)=C(N)Oc3cc(N)ccc32)c1OC (stereo unspecified)	1	-9	-16	/	-6
CN(C)c1ccc(/C=C2\CCC/C(=C\c3ccccc3)C2=O)cc1	3	/	86*	1	-2
COc1ccc(-c2nnc(NC(=O)c3ccc(S(=O)(=O)N4COCC4(C)C)cc3)o2)cc1	-11	43	29	/	68
COc1ccc(CNc2oc(COc3ccc(Cl)cc3)nc2C#N)cc1	7	34	/	-5	-3
O=C1NC[C@@H](Cc2cccc3ccccc23)N(CCCCC2CCCCC2)C1=O	-3	19	88*	0	28
O=C(NC(NC(=S)Nc1cccc(C(=O)O)c1)C(Cl)(Cl)Cl)OCc1ccccc1 (stereo unspecified)	0	13	-9	-8	2
Cc1cc2[nH]c(=O)c(=O)[nH]c2cc1S(=O)(=O)N1CCN(c2ccccc2F)CC1	-2	26	-4	-3	81*
O=C(CSc1ccc2ccccc2c1Br)Nc1cccc(S(=O)(=O)NC2=NCCCCC2)c1	4	-11	91*	2	8
CN(C)S(=O)(=O)c1cccc(NC(=S)N/N=C/c2ccc(O)c(O)c2O)c1	1	/	/	/	77*
COc1ccc([C@H]2C[C@@H](n3cc(-c4ccc(F)cc4)nn3)[C@H](O)CN2CC2CCCCC2)cc1	4	/	/	/	/
Fc1ccc(CSc2ncnc3scc(-c4ccccc4)c23)cc1	2	11	26	-13	-51
O=C(/C=C/c1ccc(F)cc1)Nc1cc(S(=O)(=O)N2CCOCC2)ccc1N1CCCC1	0	24	7	3	0
O=C(Nc1nc(-c2ccccn2)cs1)C1CC1	0	-31	-3	13	5
CCOc1ccc(S(=O)(=O)N2CCC(C(=O)OC(C)C(=O)N3CCOCC3)CC2)cc1 (stereo unspecified)	0	22	-17	-2	4
CCc1nc2c(OCCOC)cccn2c1N(C)C(=O)Nc1ccccc1OC	0	/	/	/	/
C=CCSc1nc2c(N)ncnc2n1C1OC(CO)C(O)C1O (stereo unspecified)	-1	/	/	/	/
CC(=O)Nc1cccc(-c2ccnc3c2CC(C)(C(=O)Nc2ccc(Cl)c(C(F)(F)F)c2)O3)c1 (stereo unspecified)	0	/	/	/	/
Cc1ccccc1CN1CCN(Cc2ccc3cccc(F)c3n2)CC1CCO (stereo unspecified)	-3	15	5	-4	2
N#Cc1c(N2CCOCC2)nc(-c2ccco2)c2c1CCCC2	-1	15	19	0	1
Cc1ccccc1-c1noc(-c2ccc(O)cc2)n1	33	-132	96*	25	-25
SMILES	MPTP block	Mdm2-MdmX inh	CSC inhib	Beta cell apopt	Calb FLC
O=[N+]([O-])c1ccc(N/N=C/c2cccc(O)c2)cc1	2	-83	47	2	-33
S=c1[nH]c2cc(Cl)c3cccnc3c2o1	0	12	-11	-7	79*
C[C@@H]1COc2cccc(N3CCC[C@@H]3CO)c2S(=O)(=O)N1	-2	/	/	/	/
COc1ccc2[nH]c3c(=O)n(/N=C/[C@H]4C(C)C=C(C)CC4C)c(=O)[nH]c3c2c1 (stereo partly specified)	25	16	88*	5	12
CCn1c(C)nc2cc(C(=O)N/N=C/c3cccc(OC)c3O)ccc21	-2	35	109*	/	108*
O=[N+]([O-])c1ccc(N/N=C/c2c[nH]c3ccccc23)cc1	6	25	96*	12	-15
COc1cccc(CNC(=O)[C@@H]2CCCN2C(=O)[C@H]2CCCCN2)c1	-2	/	/	/	/
O=C(Nc1ccccc1)Nc1ccc(F)cc1F	17	-22	4	5	-17
COc1cc(/C=N/NC(=O)c2c(-c3c(Cl)cccc3Cl)noc2C)ccc1OCC(N)=O	-1	14	/	/	-12
CCn1c(=O)c(C(=O)Nc2ncccc2C)c(O)c2ccccc21	0	42	/	3	96*
COc1ccccc1NC(=O)c1ccc2c(O)c(S(=O)(=O)c3ccccc3)c(=O)[nH]c2c1	-2	-11	8	/	-3
C/C(=N\Nc1nc(C)cc(-c2ccccc2)n1)c1cccc(N)c1	1	-2	10	89*	-3
COc1cnc(-c2ccccn2)nc1Sc1ccc(C)cc1	-1	43	-6	92*	20
CC(C)N(C(=O)CSc1nc2ccccc2n1-c1ccccc1)C(C)C	-3	17	78*	-5	4
CCOC(=O)c1c(C)[nH]c(C(=O)COC(=O)c2ccco2)c1C	0	31	/	1	/
O=C(CSc1nnc(-c2ccccc2O)n1Cc1ccccc1)NNC(=O)c1ccccc1O	3	32	133*	-2	?
CC1(C)CN(c2ccccc2)N(C(=O)c2ccc(F)cc2)C1=O	0	-3	92*	-11	5
Cc1ccc(O)c(-c2cc(-c3cccc(Br)c3)n[nH]2)c1	5	41	12	14	99*
O=C(C(=Cc1ccc(F)cc1)C(=O)c1ccccc1)c1ccccc1	-1	/	/	/	/
Cc1cccc(C)c1OCc1cc(C(=O)N2CC3C[C@@H]4CC2C[C@H](C3)C4)no1	-1	-84	107*	3	-32
COCC(C)NC(=O)NC1(C(F)(F)F)Oc2ccc(Cl)cc2O1 (stereo unspecified)	2	3	80*	1	-26
O=[N+]([O-])c1ccc(/C=N/n2c(CO)nc3ccccc32)s1	1	34	0	81*	25
Cc1cn(-c2cc(C(=O)Nc3ccc(C)c(NC(=O)C(=O)c4c[nH]c5ccccc45)c3)cc(C(F)(F)F)c2)cn1	2	46	131*	16	3
Cc1ccc(-c2nc(-c3cccnc3)no2)c(C)c1	1	-167	-6	-1	95*
CC(C)(C)c1ccc(Cn2nnc3c(=O)[nH]c(C4CCCN(C(=O)Cc5cccs5)C4)nc32)cc1 (stereo unspecified)	-3	34	0	8	9
SMILES	MPTP block	Mdm2-MdmX inh	CSC inhib	Beta cell apopt	Calb FLC
OC(COC(c1ccc(F)cc1)c1ccc(F)cc1)CN1CCc2ccccc2C1 (stereo unspecified)	5	27	31	102*	2
Cc1ccc(-c2nc3ncccc3o2)cc1NC(=O)COc1ccccc1	0	-11	-2	0	?
O=C1/C(=C/c2cccnc2)CCC/C1=C\c1cccnc1	/	/	103*	100*	/
Cc1ccc(OCC(=O)Nc2c3c(nn2C(C)(C)C)CS(=O)(=O)C3)cc1	0	3	-25	2	1
CNc1ccc(OC)cc1-n1cnc(-c2ccc([N+](=O)[O-])cc2)c1	1	17	8	/	101*
C[C@H](O)[C@@H]1CN2CCc3c([nH]c4ccccc34)[C@@H]2C[C@@H]1N(C)C(=O)OCc1ccccc1	0	/	/	/	/
CC(C)(C)c1cc(Cl)ccc1OCCOCCN1CCCC1	3	21	93*	4	-18
Cn1c(O)c(/C=N/NC(=O)c2cc3ccccc3cc2O)c2ccccc21	8	24	/	69	83*

High-throughput results from PubChem.
